Source: PubChem (several laboratories)
Rows were chosen to be rich in hits. Some 2.1% of all compounds tested hit in one or more screens of this group.
PfHsp40 yeast: rescue of PfHsp40-mediated yeast toxicity; S. cerevisiae expressing PfHsp40, growth rescue, ATP luminescence; growth rescue, % at 12.5 µM; 340,000 compounds, 0.68% hits; in the data active = growth rescue above about 28%, passing the limit was not always enough;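 note: yeast W303a lacking pdr1 and pdr3 grown in galactose medium; growth measured after three days at 30 °C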
BJeLR viability: kills HRASV12-expressing BJeLR cells; BJeLR (HRASV12) viability, CellTiter-Glo ATP luminescence, 48 h; AID 1554; inhibition, % (test concentration not listed); 300,000 compounds, 0.17% hits; in the data active = inhibition above about 50%
PrPC TRFRET: inhibitors of human cell surface prion protein PrPC; inhibition, % at 13.8 µM; P04156; TR-FRET read-out; 370,000 compounds, 0.43% hits; in the data active = inhibition above about 24%; note: 0% = median of the test wells and 100% = reference compound wells
MazF activator: activators of E. coli MazEF toxin-antitoxin RNase; P0AE70; activation, % at 20 µM; FAM/BHQ RNA-DNA oligo cleavage fluorescence, 5 h; 350,000 compounds, 0.32% hits; AID 504720; in the data active = activation above about 50%
Target sequence (P0AE70 whole entry, looked up): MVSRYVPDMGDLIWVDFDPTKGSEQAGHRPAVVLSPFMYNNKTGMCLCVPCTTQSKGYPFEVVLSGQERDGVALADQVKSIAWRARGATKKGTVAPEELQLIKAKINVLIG
DUSP3 inh: inhibitors of human VHR1 phosphatase (DUSP3); P51452; recombinant VHR phosphatase, pNPP absorbance; inhibition, % at 13.3 µM; 290,000 compounds, 0.52% hits; AID 1654; in the data active = inhibition above about 50%
Target sequence (P51452 whole entry, looked up): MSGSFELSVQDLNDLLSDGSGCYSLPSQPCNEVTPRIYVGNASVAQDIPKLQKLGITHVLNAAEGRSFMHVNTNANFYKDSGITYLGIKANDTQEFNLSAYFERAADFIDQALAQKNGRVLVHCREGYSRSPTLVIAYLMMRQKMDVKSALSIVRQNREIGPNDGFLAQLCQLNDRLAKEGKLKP
PrP 5UTR inh: suppresses PrP 5' UTR mRNA reporter expression. cell-based PrP 5' UTR mRNA reporter, plate reader. inhibition, % (no concentration beside the values). 340,000 compounds, 0.35% hits. AID 488862; in the data active = inhibition above about 52%; note: 0 = median of the neutral control wells
Active calls of the source: *; . = no result shown; + = active, no number; ! = a repeat was not active.

SMILES	PfHsp40 yeast	BJeLR viability	PrPC TRFRET	MazF activator	DUSP3 inh	PrP 5UTR inh
COC(=O)C[C@]1(C(=O)OC)CN(C#N)N(c2ccc(Cl)cc2)C12c1ccccc1-c1ccccc12	-2	67*	75*	6	27	-1
N#CC(C#N)=Cc1ccc(-c2ccccc2F)o1	-1	.	5	149*	29	-29
O=C(Nc1nc(-c2ccccn2)cs1)c1cc(S(=O)(=O)N2CCOCC2)ccc1F	0	.	-2	-9	.	4
CCOC(=O)c1ncn2c1[C@@H]1CCNC1C(=O)c1cc(OC)ccc1-2 (stereo partly drawn)	0	.	0	3	.	-24
Cc1ccc(N=C(NO)c2cnccc2C(F)(F)F)c(C)c1	1	0	-3	3	14	-14
COC(=O)c1ccc(NC(C(=O)OC)C(C)C)c([N+](=O)[O-])c1 (stereo not drawn)	50*	8	-11	-5	10	-38
COc1cc(NC(=O)CSc2ccc(-c3ccccn3)nn2)cc(OC)c1	221*	-10	7	6	10	-21
COc1ccc(-n2ncc3c2CC(C)(C)CC3NC(=O)CCCN2CCCC2=O)cc1 (stereo not drawn)	0	-4	4	1	57*	-7
O=C(C1CCCCC1)N1C[C@@H](O)[C@H](n2cc(C3CC3)nn2)C[C@@H]1c1ccc(Cl)cc1	.	.	-11	7	.	.
CCc1nc2ccccc2n1CC1CC1(Cl)Cl (stereo not drawn)	56*	-2	-3	2	8	-15
CSc1nc2sc3c(c2c(=O)n1C)CCC3	2	8	0	2	-4	-30
CCCCN1CC(C)(C)Oc2cccc(F)c2S1(=O)=O	-1	.	8	3	.	-140
Cc1ccc(C)c(N2CCN(C(=O)c3ccc(Cn4c(=O)[nH]c5ccccc5c4=O)cc3)CC2)c1	2	-6	-4	-21	51*	-10
O=C(Cc1cccs1)NNC(=S)NCc1ccc(Cl)cc1	72*	-3	10	2	21	-9
CC(C)N(Cc1ccccc1)C(=S)NCCN1CCOCC1	35*	-6	12	5	21	-17
CCCCCn1c(=O)c(C(=O)c2ccccc2)nc2ccccc21	0	2	0	4	15	-2
CCn1c(=O)c(CCC(=O)N2CCN(c3ccccn3)CC2)c(C)c2c(C)nn(-c3ccccc3)c21	45*	-13	8	-8	-14	-14
Cc1nc2sc(C(=O)OCC(=O)N3c4ccccc4CC3C)c(C)c2c(=O)[nH]1 (stereo not drawn)	2	-2	0	72*	16	-13
Cn1c(=O)c2ccccc2n(C)c1=O	.	.	-4	.	.	.
COc1ccc(C(=O)CSc2nc(C)cc(=O)[nH]2)cc1	0	-4	-5	-1	-9	-9
Clc1ccc(C(Cn2ccnc2)OCc2c(Cl)cccc2Cl)c(Cl)c1 (stereo not drawn)	103*	.	7	-15	.	-16
COc1ccc(N2CCC(CNC(=O)Nc3cccc(OC)c3)C2)cc1 (stereo not drawn)	0	-7	0	4	33	-25
COc1ccccc1N1CCN(C2CCCN(C(=O)c3oc(C)cc3C)C2)CC1 (stereo not drawn)	2	-2	-3	2	-4	-12
CC(C)C#Cc1ccc2c(c1)O[C@@H](CN(C)S(=O)(=O)c1cn(C)cn1)[C@@H](C)CN([C@H](C)CO)S2(=O)=O	.	.	8	-1	.	.
Cc1cccc(CN2CCN(C3CN(Cc4cn(Cc5ccc(Cl)cc5)nn4)S(=O)(=O)C3)CC2)c1 (stereo not drawn)	.	.	-1	.	.	.
SMILES	PfHsp40 yeast	BJeLR viability	PrPC TRFRET	MazF activator	DUSP3 inh	PrP 5UTR inh
CC(C)(C)c1ccc(C(CC(=O)O)NC(=O)Cc2ccc(Cl)cc2)cc1 (stereo not drawn)	0	4	2	5	10	-13
Cc1ccc(S(=O)(=O)Cc2ccc(C(=O)N3CCN(c4cccc(C)c4C)CC3)o2)cc1	41*	40	6	7	13	-11
Cc1ccc(OCC(=O)Nc2c3c(nn2C(C)(C)C)CS(=O)(=O)C3)cc1	-1	7	2	5	14	-13
COc1cc(OC)c(-c2cc(C(=O)O)ccc2OC)c(OC)c1	0	8	0	+	0	-19
CCN1C(=O)C(=Cc2cc(C)n(C3CC3)c2C)C(=O)N(CC)C1=S	0	-8	2	677*	0	3
CC(C)=NNC(=O)c1c(O)c2ccccc2[nH]c1=O	100*	7	2	4	-12	-20
CC(C)(C)c1cc(C=C(C#N)C#N)cc(C(C)(C)C)c1O	211*	.	-3	-6	.	29
NC(=O)NC(CC(=O)NCCCc1ccccc1)c1ccccc1Cl (stereo not drawn)	0	5	5	1	-11	-11
O=C(N/N=C/c1c(O)ccc2ccccc12)c1cccc(C(F)(F)F)c1	5	40	-3	75*	8	36
O=C(CCl)N(CCc1ccccc1)CCc1ccccc1	0	12	-10	0	12	-7
COc1ccc2c(c1)c1nnc(SCC(=O)N3C(C)CCCC3C)nc1n2C (stereo not drawn)	0	-5	-22	-3	20	-9
CCN(CC)S(=O)(=O)c1ccc(Cl)c(NC(=O)COC(=O)c2nc3nc(C)cc(C)n3n2)c1	-1	.	-1	4	.	-1
O=C(Oc1ccc(N(C(=O)c2ccncc2)S(=O)(=O)c2ccc(Cl)cc2)cc1)c1ccncc1	422*	12	2	2	22	-47
CN1CCN(c2ncnc3c2ncn3[C@H]2CN(Cc3ccncc3)C[C@@H](CO)O2)CC1	.	.	-4	.	.	.
O=C(O)/C=C\C(=O)Nc1ccccc1F	37*	-8	-4	3	-4	-11
COc1ccc(CCNS(=O)(=O)c2ccc(N3CCCC3=O)cc2)cc1	-1	5	11	-1	.	-17
CCCCCCCCCCOC(=O)Cn1c(COc2ccc(OC)cc2)[n+](C)c2ccccc21	383*!	7	.	-74	10	-30
CCCCCCCCCn1ccc(=N)cc1	1	46	25*	15	-3	4
COc1ccc(CC(=O)NC2CC2)cc1OC	-1	-2	-3	2	53*	-5
COc1ccc(/C=C(\C#N)C(=O)NCCc2ccccc2)cc1OCc1ccccc1	0	-14	-5	84*	3	-23
O=C(CNC(=O)C12CC3CC(CC(C3)C1)C2)N1CCCC(C(F)(F)F)C1 (stereo not drawn)	.	.	1	-1	.	.
